Source: ChEMBL document CHEMBL3433997, “St. Jude Leishmania screening dataset” (2016)

Assays:
Format in all cases: functional
[1] = molecular target: Solute carrier family 2, facilitated glucose transporter member 1 (Homo sapiens) (UniProt P11166); test: ST_JUDE_LEISH: Cytotoxicity at 2uM final concentration against transgenic Leishmania Mexicana promastigotes LmGLUT1 that are glucose transport deficient and complemented with the human glucose transporter GLUT1. Activity is measured by DNA content using SYBR green in vitro
Solute carrier family 2, facilitated glucose transporter member 1 (Homo sapiens), sequence (P11166 whole entry): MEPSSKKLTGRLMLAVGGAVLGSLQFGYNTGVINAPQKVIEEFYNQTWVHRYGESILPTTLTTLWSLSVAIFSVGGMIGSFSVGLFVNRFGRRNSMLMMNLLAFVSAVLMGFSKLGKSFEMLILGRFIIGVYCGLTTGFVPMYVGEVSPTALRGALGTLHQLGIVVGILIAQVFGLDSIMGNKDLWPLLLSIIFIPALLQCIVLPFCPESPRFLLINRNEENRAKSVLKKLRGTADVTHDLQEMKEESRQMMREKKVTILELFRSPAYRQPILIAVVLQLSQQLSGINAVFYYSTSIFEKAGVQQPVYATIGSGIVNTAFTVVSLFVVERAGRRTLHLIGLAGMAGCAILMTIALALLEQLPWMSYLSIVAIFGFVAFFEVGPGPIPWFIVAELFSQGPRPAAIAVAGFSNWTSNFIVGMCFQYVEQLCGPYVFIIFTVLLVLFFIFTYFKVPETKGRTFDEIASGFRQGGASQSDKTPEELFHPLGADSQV

[2] = molecular target: Hexose transporter 1 (Plasmodium falciparum) (UniProt O97467); test: ST_JUDE_LEISH: Cytotoxicity at 2uM final concentration against transgenic Leishmania Mexicana promastigotes LmPfHT that are glucose transport deficient and complemented with the Plasmodium falciparum hexose transporter. Activity is measured by DNA content using SYBR green in vitro
[3] = molecular target: Glucose transporter (Leishmania mexicana) (UniProt O61059); test: ST_JUDE_LEISH: Cytotoxicity at 2uM final concentration against transgenic Leishmania Mexicana promastigotes LmGT2 that are glucose transport deficient and complemented with the L. Mexicana glucose transporter 2. Activity is measured by DNA content using SYBR green in vitro

SMILES	inhibition [1]	inhibition [2]	inhibition [3]
CC(C)c1ccc(NC(=O)c2ccc(NCCCN(C)Cc3ccccc3)c([N+](=O)[O-])c2)cc1	0.47%	-1.98%	-0.53%
Cc1cccc(OCC(=O)Nc2cccc(NC(=O)COc3cccc(C)c3)n2)c1	0.99%	1.55%	1.64%
Cc1n[nH]c2cc(F)c(-c3cc(OC[C@@H](N)Cc4ccccc4)cnc3-c3ccoc3)cc12	10.8%	16.1%	6.42%
Cc1cccc2c3c([nH]c12)C1(CCN(Cc2ccccc2)CC1)NC(C(=O)NCc1ccccc1)C3 (stereo unspecified)	0.05%	-0.76%	0.87%
CCCC(CNCc1cccc(SC(F)(F)F)c1)CNc1cc(=O)c2ccccc2[nH]1 (stereo unspecified)	-0.14%	1.41%	3.17%
Cc1cc(NCCc2ccccc2)nc(NC(=N)Nc2cccc(F)c2)n1	2.17%	3.28%	-0.09%
Cc1cc(N[C@@H](CC(C)C)C(=O)NCCc2ccccc2)nc(NCC2CCCCC2)n1	6.58%	6.23%	3.37%
CN(C)CCCN1CCN(C(=O)c2cc3cc(-c4ccccc4)ccc3n2S(=O)(=O)c2ccccc2)CC1	60.9%	24.3%	2.85%
Oc1ccc(Cl)cc1CN1CCC2(CCCN(CC3CCC3)C2)C1 (stereo unspecified)	-3%	-0.63%	1.23%
NC1=NC(CCc2ccccc2)N(c2ccccc2)C(N)=N1 (stereo unspecified)	10.1%	9.38%	9.31%
Cc1c(C(=O)N(C)C)sc2c1c(=O)n(Cc1ccccc1)c(=O)n2CC(=O)Nc1ccccc1F	2.21%	3.39%	1.57%
C=CCc1cc(Cc2cnc(N)nc2N)cc(CCC)c1O	-0.63%	-0.27%	-0.78%
